# Results reported in ChEMBL document CHEMBL3988442, “University of Dundee, Small-Polar-MMV Screening Library” (2021).
# Hit rate of the full screen: of about 48,000 compounds, about 13,000 (27%) showed an effect of 50% or more. Some of the results follow.
# Test system: Wolbachia pipientis
# Test: Anti-Wolbachia Cell-Based Screen
# Assay type: functional
# Parameters: scale not given: in the data most compounds retested in dose-response had high values
# Details: 5 µM
row,SMILES,Percent Effect [%]
1,CCNS(=O)(=O)C1CCN(C(=O)c2c(F)cc(F)cc2F)C1 (stereo not given),-5.983
2,Cl.O=C(NC1CCCC1)c1cc(C2CCCNC2)n[nH]1 (stereo not given),150.1
3,Cc1nn(C)c(N2CCOCC2)c1CNCc1ccoc1C,153.8
4,CCOCCNC(=O)Nc1cccc(-c2nccn2C)c1,-19.42
5,O=C(Cn1cncn1)NCC1CCN(Cc2ccccc2Cl)CC1,-9.372
6,COCCOc1ccc(NC(=O)N2CCCC2c2ccsc2)cn1 (stereo not given),-8.185
7,Cc1ccc(C(O)CNCc2c(C(C)C)nn(C)c2N(C)C)cc1 (stereo not given),2.504
8,C1CCC(OCCN2CCN(CCOC3CCCCC3)CC2)CC1,16.33
9,COCc1nccc(C2CCCN(Cc3ccccc3C#N)C2)n1 (stereo not given),-3.966
10,Cn1cnc(S(=O)(=O)NCCN2CCCCCC2)c1Cl,104.3
11,Cc1ccc(N2CCC3(CCC(=O)N3Cc3ccncc3)CC2)nn1.O=C(O)C(F)(F)F,117.9
12,Cc1ccc(C(=O)N2CCN(C(=O)Nc3ccccn3)CC2)o1,12.27
13,CC(C)c1nc(CN(C)Cc2ncccc2C(=O)O)cs1,-6.183
14,COC(=O)N1CCC(CNS(=O)(=O)c2cnn(C)c2)CC1,-8.062
15,O=C(Cc1ccccn1)N1CCn2cc(Cn3cncn3)nc2C1,22.42
16,OCc1cn([C@@H]2c3ccccc3C3(CCNCC3)[C@H]2O)nn1,-1.268
17,O=C(CCN1CCOCC1)N1CCC(Cc2ccc(CO)cc2)C1 (stereo not given),-13.67
18,CCc1n[nH]c(C2CN(CC(=O)NCCc3ccsc3)CCO2)n1 (stereo not given),-8.362
19,OCC1CCCCN1Cc1cc(O)c2cccc(F)c2n1 (stereo not given),-10.07
20,CN(C)[C@@H]1CO[C@H](CNC(=O)Nc2ccccc2)[C@H]1O,-15.17
21,Cc1cc(CN2CCC(CNC(=O)Cc3ccc(F)cc3)C2)[nH]n1 (stereo not given),4.609
22,CCCc1cnc(C)nc1N1CCC2(CCCO2)CC1,-4.323
23,COc1ccccc1Oc1ncccc1CNC(=O)C(C)CN (stereo not given),1.057

row,SMILES,Percent Effect [%]
1,Cn1cccc1C(CNC(=O)c1ccc(F)cc1F)N1CCCCCC1 (stereo not given),2.493
2,Cc1cccc(-c2c[nH]c(C3CCCN3C(=O)c3cc(C)n[nH]3)n2)c1 (stereo not given),16.57
3,O=C(c1cnn2c1OCCC2)N1CCN(C/C=C/c2ccccc2)CC1,8.023
4,Cc1cnc(C)c(-c2cccc(-c3ccn(CCN4CCCC4)n3)c2)n1,7.439
5,Cc1nn(C)c(Cl)c1C1CCCN1C(=O)c1cnccn1 (stereo not given),91.27
6,COCCC1(CNC(=O)NCC2CCCN(C)C2)CCCC1 (stereo not given),2.707
7,COc1ccccc1OCc1nc2cc3c(cc2c(=O)o1)OCCCO3,-14.32
8,CCCN1CCCn2nc(CNC(=O)C3CCOC3)cc2C1 (stereo not given),-8.283
9,Cc1cc2nc(CO[C@H]3CN(CC4CC4)C[C@H]3F)[nH]c2cc1C,-2.135
10,NC(=O)CCCNC(=O)Cc1cccc(I)c1,-16.28
11,Cc1ccc(CN(CC(=O)N2CCOC(C)C2)C2CC2)cc1 (stereo not given),133.3
12,COCCNc1ncc(-c2cccc(F)c2)c(-c2nccn2C)n1,111.1
13,CNCCN1C(=O)CC[C@H]2CN(c3ncc(F)cn3)CC[C@H]21,-2.163
14,Cc1ccc(CNC2CCc3[nH]c(=O)ccc3C2)cc1C.O=C(O)C(F)(F)F (stereo not given),104.8
15,CCOc1ccc(CN2CCN(CCOC)[C@@H]3CS(=O)(=O)C[C@@H]32)cc1,-4.58
16,COCCn1c2c(ccc1=O)CC(NC(=O)c1cscn1)CC2 (stereo not given),-30.94
17,CCn1ncc(Br)c1CN(C)S(=O)(=O)c1ccc(C)cc1,6.609
18,Cc1nn(C)c(C)c1NC(=O)CN1CCCC1c1noc(C(C)C)n1 (stereo not given),-6.278
19,O=C(NC1CCNCC1)C1(N2CCCCC2)Cc2ccccc2C1,123.6
20,COc1ccc(C)cc1-n1c(COC(C)C)n[nH]c1=O,0.04984
21,NC(=O)Cc1ccc(OCc2noc(C(=O)N3CCCC3)n2)cc1,130.8
22,CCN(CC)C(=O)N1CCN(Cc2cnc(C)nc2)[C@H]2CS(=O)(=O)C[C@H]21,94.21
23,O=C(NCC1CCN(CCc2ccccc2)C1)NCC1(O)CCC1 (stereo not given),-8.264

row,SMILES,Percent Effect [%]
1,Cn1nnc2c1CCN(S(C)(=O)=O)C2COCC1CC1 (stereo not given),-21.64
2,CC(C)CN1CCS(=O)(=O)[C@@H]2CCN(S(=O)(=O)N(C)C)CC[C@@H]21.O=C(O)C(F)(F)F,-16.7
3,CCCn1nc(-c2nc(Cc3ccc(OC)cc3)no2)ccc1=O,-20.77
4,O=C(CCNC(=O)C1=Cc2ccccc2OC1)NCc1ccncc1,-4.464
5,Cn1cc(CN2CCCC23CCN(C(=O)c2cccn2C)CC3)cn1.O=C(O)C(F)(F)F,-11.73
6,O=C(CO)N1CC2(CCN(c3ccccc3)C2)C1,-2.652
7,O[C@@H]1C[C@@H](c2nc(Cc3ccccc3)no2)N(Cc2ccc(F)cc2)C1,5.892
8,CC(C)OCCSCc1nnc(-c2cccc(F)c2)o1,-1.35
9,O=C(CSCC1CC1)N1CCCC(c2nccn2Cc2cccnc2)C1 (stereo not given),-14.92
10,Cc1nnsc1C(=O)NCc1cccnc1N(C)Cc1ccccc1,-7.662
11,NC(=O)CN1CCCN(C(=O)c2ccc(SC(F)F)cc2)CC1,104.9
12,CCCc1noc(CN2CCN(CCC(C)C)CC2)n1,7.482
13,CC(C)Oc1cc(N2C[C@@H](C)O[C@@H](C)C2)nc(N)n1,-18.9
14,c1cc(-c2c[nH]c([C@@H]3COCCN3C3CCCCC3)n2)ccn1,-0.01712
15,Cc1nc(N)nc(N2CCOc3ccc(CO)cc3C2)c1C,-10.79
16,CCn1nc(C)c(CCn2ccnc2-c2cc3n(n2)CCNC3)c1C,7.532
17,Cc1cc(C)cc(CN2CCN(C(=O)COCC3CCCO3)CC2=O)c1 (stereo not given),-14.3
18,CN(Cc1cccc(OC(F)(F)F)c1)C(=O)Cc1ccon1,-6.414
19,Cn1cnnc1SCc1cc2c(cc1Br)OCO2,98.1
20,Cc1nn(C)c(Cl)c1C1CCCN1C(=O)c1ccoc1C (stereo not given),103.1
21,OC(CNCCn1cccn1)c1ccc(F)c(F)c1 (stereo not given),-2.779
22,COc1cccc(N2CCN(Cc3cccc(CCN)c3)CC2=O)c1,112.7
23,COCC(=O)Nc1ccnc(OCCN(C)C)c1,5.238

row,SMILES,Percent Effect [%]
1,Cc1cnn(CC2CCCN2C(=O)Cc2ccc3c(c2)CCO3)c1 (stereo not given),96.14
2,CN(Cc1nc(C2CC2)no1)C(=O)c1cccc(CC2CCNCC2)c1,-25.8
3,CN1Cc2c(C(=O)N3CCOCC3)ncn2-c2ccccc2S1(=O)=O,-2.827
4,c1cnc(N2CCCC(c3n[nH]c4ncccc34)C2)nc1 (stereo not given),152.2
5,CCN1CCOC(CNCc2cnc(N(CC)CC)s2)C1 (stereo not given),78.01
6,O=C(C1CC(=O)N(C2CC2)C1)N1CCC(Oc2ccccc2Cl)CC1 (stereo not given),2.803
7,CN1CC2(CCCN(c3cnccn3)C2)OC1=O (stereo not given),1.527
8,O=C(O)C(F)(F)F.c1cncc(C2CC3(CCN(c4cnccn4)CC3)c3ccccc32)c1 (stereo not given),23.08
9,CCCN1CCN(S(=O)(=O)c2ncn(C)c2Cl)CC1,1.683
10,CCCc1ccc(C(=O)N2Cc3c(Cn4ccnc4)nn(C)c3C2)cc1.O=CO,-14.37
11,CN1CCN(c2ccc(NC(=O)c3ccoc3)c(C(F)(F)F)c2)CC1,7.046
12,O=C(Cc1ccccc1Cl)NCCN1CCC(c2cccs2)CC1,167.3
13,Cc1nc(CN2CCCC(c3nccs3)C2)cs1 (stereo not given),114.8
14,CCN(Cc1ccc(-c2ccccn2)cc1)C1CCS(=O)(=O)C1 (stereo not given),-8.377
15,CC(C)c1nccn1-c1cccc(C2CCCN(C3CCCC3)C2)n1 (stereo not given),0.08562
16,CCc1n[nH]c(C2CN(C(=O)c3ccnc(C)n3)CCO2)n1 (stereo not given),98.73
17,CN(Cc1cccnc1)CC1CCCN1c1cccnn1 (stereo not given),-2.765
18,CCCc1cc(N2CCC(NC3CCS(=O)(=O)C3)CC2)nc(C)n1 (stereo not given),-13.12
19,Cc1nnc(N(CCC#N)CCC#N)s1,120.1
20,CCn1ccnc1CN(C)Cc1nc(Cc2ccccc2Cl)no1,-11.87
21,CCc1nc(CN2CCCC(N(C)CCn3cncn3)C2)no1 (stereo not given),8.167
